According to PubChem BioAssay:
Active and inactive are the calls of the source. Unless noted, how the calls were made is not given here.

Legend:
[1] = resazurin metabolic signal in HepG2 cells – cell-based, resazurin fluorescence, 24 h, PK04 Diversity Set, profiling panel (AID 1172); conditions: HepG2 viability, higher = more signal; further: test concentration not given here
[2] = budding yeast growth changes without added modifier – OD600, strain BY4716, 24 h, basal condition, primary screen (AID 1173); conditions: S. cerevisiae BY4716 growth, OD600, 24 h; higher = more signal, called active from +8 up or from −8 down
[3] = viability profiling in MM1S myeloma cells – cell-based, resazurin fluorescence, basal, 24 h, PK04 Diversity Set, profiling panel (AID 1174); conditions: higher = more signal, called active from +8 up or from −8 down;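 further: MM1S multiple myeloma cell line; test concentration not given here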
[4] = target: Dihydroorotate dehydrogenase (quinone), mitochondrial (Plasmodium falciparum (isolate 3D7)) (UniProt Q08210); assay: inhibition of P. falciparum DHODH – biochemical, C-terminal His tag, absorbance 600 nm, primary screen (AID 1175); conditions: PfDHODH enzyme, DCIP absorbance 600 nm; higher = more signal, called active from +8 up or from −8 down;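 further: recombinant parasite enzyme with a five histidine tag at its C terminus; test concentration not given here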
[5] = inhibition of PAO1 biofilm formation – strain PAO1, LB-PBS medium, absorbance 600 nm, primary screen (AID 1176); further: test concentration not given here; conditions: P. aeruginosa PAO1 growth/biofilm, A600, 12 h; higher = more signal
[6] = growth modulation of vineyard yeast isolate – strain RM11-1a, OD600, basal, 24 h, primary screen (AID 1177);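 further: cultures grown under basal conditions with no added stressor; test concentration not given here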; conditions: S. cerevisiae RM11-1a growth, OD600, 24 h; higher = more signal, called active from +8 up or from −8 down
[7] = growth of efflux-deficient E. coli DRC39 – strain DRC39, OD650, 24 h, E. coli filamentation inducers, primary screen (AID 1178);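 further: growth measured as culture turbidity by optical density at 650 nm; test concentration not given here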; conditions: E. coli DRC39 acrAB, higher = more signal, called active from +8 up or from −8 down
[8] = growth of efflux-deficient E. coli DRC39 – strain DRC39, OD650, 48 h, E. coli filamentation inducers, primary screen (AID 1179);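 further: screen aims at cell division blockers that make cells filament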; conditions: E. coli DRC39 delta-acrAB growth, higher = more signal, called active from +8 up or from −8 down
[9] = viability profiling in RPMI8226 myeloma cells – cell-based, resazurin fluorescence, basal, 24 h, PK04 Diversity Set, profiling panel (AID 1180); conditions: higher = more signal;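 further: RPMI8826 multiple myeloma cell line at 5000 cells per well; test concentration not given here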
[10] = target: E3 ubiquitin-protein ligase XIAP (Homo sapiens) (UniProt P98170); assay: small molecules binding XIAP protein – biophysical, small-molecule microarray, fluorescence 635 nm, primary screen (AID 1181); conditions: higher = more signal;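 further: score merges 667 nm emission and signal to noise over triplicate slides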
E3 ubiquitin-protein ligase XIAP (Homo sapiens), sequence (P98170 whole entry, looked up): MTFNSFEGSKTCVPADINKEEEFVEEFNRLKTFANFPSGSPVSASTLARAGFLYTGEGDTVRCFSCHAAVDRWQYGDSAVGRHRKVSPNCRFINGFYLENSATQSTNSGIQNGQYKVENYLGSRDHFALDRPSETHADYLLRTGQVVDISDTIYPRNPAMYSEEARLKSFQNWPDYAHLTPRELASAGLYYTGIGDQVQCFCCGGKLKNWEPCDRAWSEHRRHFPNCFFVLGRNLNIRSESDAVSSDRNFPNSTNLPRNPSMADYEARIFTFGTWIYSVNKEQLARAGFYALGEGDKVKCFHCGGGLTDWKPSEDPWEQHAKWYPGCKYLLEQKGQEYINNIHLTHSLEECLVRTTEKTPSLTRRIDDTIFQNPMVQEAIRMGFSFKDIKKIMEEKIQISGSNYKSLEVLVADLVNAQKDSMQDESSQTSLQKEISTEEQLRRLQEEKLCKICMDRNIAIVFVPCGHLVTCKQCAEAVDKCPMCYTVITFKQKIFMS

Dihydroorotate dehydrogenase (quinone), mitochondrial (Plasmodium falciparum (isolate 3D7)), sequence (Q08210 whole entry, looked up): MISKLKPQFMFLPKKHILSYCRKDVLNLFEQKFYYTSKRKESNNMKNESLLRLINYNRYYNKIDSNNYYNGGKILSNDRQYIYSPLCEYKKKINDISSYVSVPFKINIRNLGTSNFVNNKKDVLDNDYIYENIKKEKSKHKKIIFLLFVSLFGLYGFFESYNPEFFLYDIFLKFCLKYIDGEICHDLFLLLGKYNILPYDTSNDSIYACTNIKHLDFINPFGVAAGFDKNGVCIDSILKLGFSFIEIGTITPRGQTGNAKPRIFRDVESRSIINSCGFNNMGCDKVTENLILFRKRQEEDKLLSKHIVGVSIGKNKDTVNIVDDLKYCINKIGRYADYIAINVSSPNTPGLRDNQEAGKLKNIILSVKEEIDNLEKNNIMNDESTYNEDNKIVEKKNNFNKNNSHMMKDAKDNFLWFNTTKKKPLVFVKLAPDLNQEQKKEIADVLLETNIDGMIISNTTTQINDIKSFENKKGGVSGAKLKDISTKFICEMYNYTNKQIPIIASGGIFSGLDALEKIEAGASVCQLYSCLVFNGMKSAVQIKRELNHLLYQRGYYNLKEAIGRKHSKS

Compound | z-score [1] | z-score [2] | z-score [3] | composite z-score [4] | z-score [5] | z-score [6] | z-score [7] | z-score [8] | z-score [9] | composite z-score [10]
CCOC(=O)[C@H](Cc1ccccc1)NC(=O)CCC1CC(OC(=O)NCc2cccc3ccccc23)CC2(CCCC(COC(=O)NCCc3ccc(Cl)cc3)O2)O1 (stereo not given in full) | 0.723 | -1.24 (inactive) | 0.768 (inactive) | -0.617 (inactive) | 0.32 (inactive) | -0.424 (inactive) | -0.178 (inactive) | -0.907 (inactive) | 1.45 | 0.165
COc1ccc(O[C@H]2C=C[C@@H](c3ccccc3)O[C@@H]2COC(=O)CCC(C)=NOC[C@@H](O)COCc2ccco2)cc1 | 0.206 | -1.06 (inactive) | -1.11 (inactive) | -2.35 (inactive) | -0.0903 (inactive) | -1.48 (inactive) | -0.129 (inactive) | -0.902 (inactive) | 0.37 | 0.122
C[C@H]1CC[C@@H](C(=O)O)N[C@@H]1c1ccc(C#Cc2ccccc2)cc1 | -0.214 | -19.1 (active) | -0.477 (inactive) | -1.36 (inactive) | -0.446 (inactive) | -18.9 (active) | -0.0449 (inactive) | -0.384 (inactive) | 0.0569 | -0.0773
COc1ccc(COC(=O)NN=C2C[C@@H](O)[C@@H](O)[C@@H]3[C@@H]4C(=O)N(C[C@@H]5CCCO5)C(=O)[C@@H]4CC[C@@H]23)cc1 | -0.407 | 0.443 (inactive) | 0.075 (inactive) | -0.367 (inactive) | 0.328 (inactive) | 0.513 (inactive) | 1.02 (inactive) | 1.11 (inactive) | 0.115 | -0.0559
O=C1[C@H]2CCn3c(=O)n(Cc4cc5c(cc4Cl)OCO5)c(=O)n3[C@H]2[C@H](O)[C@@H]2O[C@H]12 | -0.581 | -0.0756 (inactive) | -1.3 (inactive) | -0.877 (inactive) | -0.838 (inactive) | 0.533 (inactive) | 0.552 (inactive) | 0.669 (inactive) | -1.3 | -0.146
CC(=O)OC[C@H]1O[C@H](CC=NOC(C)CN2CCCCc3nc(C)c(C)cc32)C=C[C@@H]1OC(C)=O (stereo not given in full) | 0.351 | 0.515 (inactive) | 0.535 (inactive) | -0.582 (inactive) | -0.266 (inactive) | 0.575 (inactive) | 0.132 (inactive) | -0.269 (inactive) | 0.46 | 0.23
CC(C)(C)N1C(=O)[C@H]2[C@H]3[C@H](O)[C@H](O)CC(=NOC[C@@H](O)COCc4ccco4)[C@H]3CC[C@H]2C1=O | -0.488 | 0.262 (inactive) | -0.622 (inactive) | 0.748 (inactive) | -0.0606 (inactive) | 0.0001 (inactive) | -0.0207 (inactive) | -0.149 (inactive) | -0.583 | -0.334
CCOC(=O)[C@H](CC(C)C)NC(=O)CCC1CC(OC(=O)NCc2ccc3c(c2)OCO3)CC2(CCCC(COC(=O)NCCc3ccccc3OC)O2)O1 (stereo not given in full) | 0.686 | 0.594 (inactive) | -0.0143 (inactive) | -0.445 (inactive) | 0.614 (inactive) | -0.173 (inactive) | -0.163 (inactive) | -1.02 (inactive) | 0.512 | -0.102
COC(=O)[C@H](C)NC(=O)CCC1CC(OC(=O)NCc2ccc3c(c2)OCO3)CC2(CCCC(COC(=O)NCCC(C)C)O2)O1 (stereo not given in full) | 0.506 | -0.43 (inactive) | -0.274 (inactive) | -0.558 (inactive) | -0.294 (inactive) | -0.774 (inactive) | 0.909 (inactive) | -0.804 (inactive) | 0.0961 | 0.0245
CC(C)=CCCC(C)=CCON=C1[C@H]2CCn3c(=O)n(-c4ccccc4)c(=O)n3[C@H]2[C@H](O)[C@@H]2O[C@H]12 | -0.792 | -3.89 (inactive) | -2.7 (inactive) | -0.197 (inactive) | 0.717 (inactive) | -0.0881 (inactive) | -0.611 (inactive) | 0.092 (inactive) | -2.03 | 0.293
COC(=O)[C@H](C)NC(=O)CCC1CC(OC(=O)NCCc2ccc(F)cc2)CC2(CCCC(COC(=O)NCC3CCCCC3)O2)O1 (stereo not given in full) | 0.427 | -0.491 (inactive) | 1.05 (inactive) | -2.53 (inactive) | -0.919 (inactive) | 0.363 (inactive) | -0.603 (inactive) | -0.741 (inactive) | 0.13 | 0.514
CC(C)=CCCC(C)=CCON=C1C[C@@H](O)[C@@H](O)[C@@H]2[C@@H]3C(=O)N(c4cccc(Oc5ccccc5)c4)C(=O)[C@@H]3CC[C@H]12 | 1.05 | 0.681 (inactive) | 0.674 (inactive) | -0.141 (inactive) | -0.0849 (inactive) | 0.668 (inactive) | 0.599 (inactive) | 0.15 (inactive) | 0.157 | -0.102
CC(CCN1CCc2nc(-c3ccccc3)c(-c3ccccc3)cc2C1)=NO[C@@H](C)c1cc(-c2c(C)cc(C)cc2C)no1 | -0.377 | -1.7 (inactive) | 0.553 (inactive) | -2.15 (inactive) | -0.634 (inactive) | -0.482 (inactive) | -1.04 (inactive) | -1.01 (inactive) | 0.812 | -0.209
CO[C@@H]1C=CCC(=O)N[C@@H](C)C(=O)OC[C@@H](NS(=O)(=O)c2ccc(C)cc2)[C@H](C)C=CCC(=O)OC[C@H]1C | -0.0689 | -0.872 (inactive) | -0.0213 (inactive) | -0.165 (inactive) | -0.212 (inactive) | -0.876 (inactive) | 0.0721 (inactive) | -0.418 (inactive) | 0.135 | 0.201
CO[C@H]1COC(=O)CCC[C@H](C)[C@H](OC)COC(=O)CC=C[C@@H]1C | 0.631 | -2.21 (inactive) | 0.364 (inactive) | -1.04 (inactive) | -0.692 (inactive) | -1.93 (inactive) | 0.115 (inactive) | 0.757 (inactive) | 0.541 | 0.0593
COc1ccc(COC(=O)NN=C2C[C@@H](O)[C@@H](O)[C@@H]3[C@@H]4C(=O)N(Cc5ccc6c(c5)OCO6)C(=O)[C@@H]4CC[C@H]23)cc1 | -0.318 | 0.321 (inactive) | -0.0139 (inactive) | -0.394 (inactive) | -0.273 (inactive) | 0.139 (inactive) | 0.586 (inactive) | 1.17 (inactive) | 0.18 | 0.0498
O=C1[C@H]2[C@H]3[C@H](O)[C@H](O)CC(=NOC[C@@H](O)COCc4ccco4)[C@@H]3CC[C@H]2C(=O)N1c1cccc(Oc2ccccc2)c1 | 0.928 | -0.378 (inactive) | 0.25 (inactive) | 0.295 (inactive) | -0.389 (inactive) | -1 (inactive) | -0.25 (inactive) | -1.28 (inactive) | 0.0789 | 0.1
CCOC(=O)[C@H](Cc1ccccc1)NC(=O)CCC1CC(OC(=O)NCCc2ccc(F)cc2)CC2(CCCC(COC(=O)NCCOc3ccccc3)O2)O1 (stereo not given in full) | 0.121 | -0.245 (inactive) | -0.02 (inactive) | -0.189 (inactive) | 0.651 (inactive) | 0.408 (inactive) | 0.417 (inactive) | 0.343 (inactive) | 0.194 | -0.0166
CC(C)=NO[C@H](C)c1cn([C@@H]2COC[C@H]2O)nn1 | -1.51 | -0.0346 (inactive) | -0.508 (inactive) | 0.0741 (inactive) | 0.101 (inactive) | -0.683 (inactive) | 0.504 (inactive) | 0.82 (inactive) | -0.469 | -0.152
CC(C)CON=C1C[C@@H](O)[C@@H](O)[C@@H]2[C@@H]3C(=O)N(c4ccc(F)cc4F)C(=O)[C@@H]3CC[C@@H]12 | 0.372 | -1.98 (inactive) | 0.88 (inactive) | -2.1 (inactive) | -0.27 (inactive) | -1.22 (inactive) | 1.01 (inactive) | 0.15 (inactive) | -0.226 | -0.0296
CC(C)=NOC[C@@H](O)[C@H]1O[C@@H]2OC(C)(C)O[C@@H]2[C@H]1O | -0.831 | -0.0545 (inactive) | -0.369 (inactive) | 0.759 (inactive) | -0.443 (inactive) | 0.0762 (inactive) | 0.757 (inactive) | 0.704 (inactive) | -0.686 | -0.389
COc1ccc(O[C@H]2C=C[C@@H](C#Cc3ccccc3)O[C@@H]2CO)cc1 | 0.124 | -10.4 (active) | -1.24 (inactive) | -0.759 (inactive) | 0.0372 (inactive) | -0.76 (inactive) | 0.633 (inactive) | 0.14 (inactive) | -0.021 | -0.0412
COCCNC(=O)OCC1CCCC2(CC(OC(=O)NCc3cccc4ccccc34)CC(CCC(=O)N[C@@H](C)C(=O)OC)O2)O1 (stereo not given in full) | 1.77 | -0.0524 (inactive) | 0.343 (inactive) | 0.124 (inactive) | -0.303 (inactive) | 1.36 (inactive) | 0.17 (inactive) | 0.812 (inactive) | 0.79 | -0.0999
CCOC(=O)CCN1C(=O)[C@H]2[C@@H]3C(=CC[C@H]2C1=O)C(=O)[C@H]1O[C@H]1[C@H]3O | -0.423 | -0.894 (inactive) | -5.48 (inactive) | -0.369 (inactive) | 0.0335 (inactive) | -0.548 (inactive) | -0.254 (inactive) | 0.322 (inactive) | -2.2 | -0.0812
O=C1[C@H]2[C@H]3[C@H](O)[C@H](O)CC(=NOCc4ccccc4)[C@H]3CC[C@H]2C(=O)N1C1CCCCC1 | -0.483 | -0.149 (inactive) | -0.99 (inactive) | 0.0894 (inactive) | 0.377 (inactive) | -0.373 (inactive) | -0.157 (inactive) | -0.414 (inactive) | -1.83 | 0.237
O=C(NCCC[N+]1=CC=NC1c1ccccc1)N1CCCc2nc(-c3ccc(Br)cc3)ccc21 (stereo not given) | 0.0392 | -2.72 (inactive) | -1.04 (inactive) | 1.01 (inactive) | 0.508 (inactive) | 1.6 (inactive) | 1.11 (inactive) | -0.493 (inactive) | -0.29 | -0.105
